“And” between values parts separate entries of the source, which are not always exact repeats. Identical values can stand only once. Screen size: about 5,500 compounds; about 2,000 (36%) were called active. Another 18% or so got no clear call; they are omitted. Rule as the data show it: active = normalized growth mostly below about 0.91 (no sharp cut-off); inconclusive = no clear call, values can overlap the other calls; inactive = mostly above about 0.92. The list shows a part of the results.
Test: chemical genetic growth profiling, strain panel (AID 1159580);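 also: tested at 20 µM; growth read once vehicle control cultures reached saturation at 30 °C; 1 = growth at the plate median or of vehicle wells; lower values mean less growth of the strain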
Conditions: growth OD

Measured: normalized growth

C[N+]1(CCCCC[N+]2(C)CCCC2)CCCC1
inactive: S. cerevisiae deletion strains, locus YJR043C, strain POL32, active compounds read low 1.01 | S. cerevisiae deletion strains, locus YJR075W, strain HOC1, active compounds read low 1.02 and 0.994 | S. cerevisiae deletion strains, locus YKL009W, strain mrt4, active compounds read low 1.04 | S. cerevisiae deletion strains, locus YKL068W, active compounds read low 1.01 | S. cerevisiae deletion strains, locus YKL085W, strain MDH1 (second series), active compounds read low 1.01 | S. cerevisiae deletion strains, locus YKL085W, strain MDH1, active compounds read low 1.01 | S. cerevisiae deletion strains, locus YKL160W, strain elf1, active compounds read low 1.01 | S. cerevisiae deletion strains, locus YKL190W, strain CNB1, active compounds read low 1.01 | S. cerevisiae deletion strains, locus YKR001C, strain vps1, active compounds read low 1.01 | S. cerevisiae deletion strains, locus YKR026C, strain gcn3, active compounds read low 1 | S. cerevisiae deletion strains, locus YKR091W, strain srl3, active compounds read low 1 | S. cerevisiae deletion strains, locus YLL001W, strain dnm1, active compounds read low 1 | S. cerevisiae deletion strains, locus YLL026W, active compounds read low 0.992 | S. cerevisiae deletion strains, locus YLL041C, strain sdh2, active compounds read low 0.999 | S. cerevisiae deletion strains, locus YLR027C, strain aat2, active compounds read low 0.992 | S. cerevisiae deletion strains, locus YLR039C, strain RIC1, active compounds read low 1.02 | S. cerevisiae deletion strains, locus YLR058C, strain SHM2, active compounds read low 1.01 | S. cerevisiae deletion strains, locus YLR102C, strain apc9, active compounds read low 1.02 | S. cerevisiae deletion strains, locus YLR221C, strain rsa3, active compounds read low 1 | S. cerevisiae deletion strains, locus YLR258W, strain gsy2, active compounds read low 0.998 | S. cerevisiae deletion strains, locus YLR262C, strain YPT6 (second series), active compounds read low 1.03 | S. cerevisiae deletion strains, locus YLR262C, strain YPT6, active compounds read low 1.03 | S. cerevisiae deletion strains, locus YLR268W, strain sec22, active compounds read low 1.03 | S. cerevisiae deletion strains, locus YLR320W, strain mms22, active compounds read low 0.993 | S. cerevisiae deletion strains, locus YLR330W, strain CHS5, active compounds read low 1 | S. cerevisiae deletion strains, locus YLR342W, strain FKS1 (second series), active compounds read low 1.01 | S. cerevisiae deletion strains, locus YLR342W, strain FKS1, active compounds read low 0.995 | S. cerevisiae deletion strains, locus YLR357W, strain rsc2, active compounds read low 0.963 | S. cerevisiae deletion strains, locus YLR370C, strain arc18, active compounds read low 1 | S. cerevisiae deletion strains, locus YLR371W, strain rom2, active compounds read low 1.03 | S. cerevisiae deletion strains, locus YLR384C, strain iki3, active compounds read low 0.992 | S. cerevisiae deletion strains, locus YLR418C, strain cdc73, active compounds read low 1.02 | S. cerevisiae deletion strains, locus YML016C, strain PPZ1, active compounds read low 1.01 | S. cerevisiae deletion strains, locus YML032C, strain rad52, active compounds read low 1.03 | S. cerevisiae deletion strains, locus YML120C, strain ndi1, active compounds read low 0.99 | S. cerevisiae deletion strains, locus YML124C, strain tub3, active compounds read low 1.02 | S. cerevisiae deletion strains, locus YMR058W, strain fet3, active compounds read low 0.999 | S. cerevisiae deletion strains, locus YMR078C, strain ctf18, active compounds read low 1.03 | S. cerevisiae deletion strains, locus YMR125W, strain sto1, active compounds read low 0.979 | S. cerevisiae deletion strains, locus YMR129W, active compounds read low 0.999 | S. cerevisiae deletion strains, locus YMR205C, strain PFK2, active compounds read low 1.01 | S. cerevisiae deletion strains, locus YMR223W, strain ubp8, active compounds read low 1 | S. cerevisiae deletion strains, locus YMR231W, strain pep5, active compounds read low 0.993 | S. cerevisiae deletion strains, locus YMR263W, strain SAP30, active compounds read low 1.01 | S. cerevisiae deletion strains, locus YMR307W, strain GAS1, active compounds read low 1 and 1.02 | S. cerevisiae deletion strains, locus YNL067W, strain RPL9B, active compounds read low 1.02 | S. cerevisiae deletion strains, locus YNL071W, strain lat1, active compounds read low 0.997 | S. cerevisiae deletion strains, locus YNL128W, strain TEP1, active compounds read low 1.01 | S. cerevisiae deletion strains, locus YNL153C, strain GIM3, active compounds read low 1.01 and 1.02 | S. cerevisiae deletion strains, locus YNL175C, strain NOP13, active compounds read low 0.993 | S. cerevisiae deletion strains, locus YNL197C, strain WHI3, active compounds read low 0.982 | S. cerevisiae deletion strains, locus YNL209W, strain ssb2, active compounds read low 0.995 | S. cerevisiae deletion strains, locus YNL224C, strain SQS1, active compounds read low 0.988 | S. cerevisiae deletion strains, locus YNL233W, strain BNI4, active compounds read low 1.01 | S. cerevisiae deletion strains, locus YNL248C, strain rpa49, active compounds read low 0.996 | S. cerevisiae deletion strains, locus YNL250W, strain rad50, active compounds read low 1.02 | S. cerevisiae deletion strains, locus YNL271C, strain bni1, active compounds read low 1.01 | S. cerevisiae deletion strains, locus YNL298W, strain CLA4, active compounds read low 1.02 | S. cerevisiae deletion strains, locus YNL307C, strain MCK1, active compounds read low 1.03 | S. cerevisiae deletion strains, locus YNL322C, strain KRE1 (second series), active compounds read low 0.998 | S. cerevisiae deletion strains, locus YNL322C, strain KRE1, active compounds read low 1 | S. cerevisiae deletion strains, locus YNR049C, strain mso1, active compounds read low 0.994 | S. cerevisiae deletion strains, locus YNR052C, strain pop2, active compounds read low 1.02 | S. cerevisiae deletion strains, locus YOL006C, strain TOP1, active compounds read low 1.04 | S. cerevisiae deletion strains, locus YOL012C, strain htz1 1.04 | S. cerevisiae deletion strains, locus YOL147C, strain pex11, active compounds read low 1.02 | S. cerevisiae deletion strains, locus YOR001W, strain rrp6, active compounds read low 0.995 | S. cerevisiae deletion strains, locus YOR061W, strain CKA2, active compounds read low 1.01 | S. cerevisiae deletion strains, locus YOR069W, strain VPS5, active compounds read low 1 | S. cerevisiae deletion strains, locus YOR070C, strain gyp1, active compounds read low 0.998 | S. cerevisiae deletion strains, locus YOR080W, strain dia2, active compounds read low 0.987 | S. cerevisiae deletion strains, locus YOR083W, strain WHI5 (second series), active compounds read low 1.01 | S. cerevisiae deletion strains, locus YOR083W, strain WHI5, active compounds read low 0.993 | S. cerevisiae deletion strains, locus YOR106W, strain vam3, active compounds read low 1.01 | S. cerevisiae deletion strains, locus YOR136W, strain idh2, active compounds read low 1.01 | S. cerevisiae deletion strains, locus YOR144C, strain elg1, active compounds read low 1.02 | S. cerevisiae deletion strains, locus YOR184W, strain ser1, active compounds read low 1.03 | S. cerevisiae deletion strains, locus YOR265W, strain rbl2, active compounds read low 0.994 | S. cerevisiae deletion strains, locus YOR270C, strain vph1, active compounds read low 1.02 | S. cerevisiae deletion strains, locus YOR290C, strain snf2, active compounds read low 0.996 | S. cerevisiae deletion strains, locus YOR316C, strain cot1, active compounds read low 1.01 | S. cerevisiae deletion strains, locus YPL051W, strain arl3, active compounds read low 0.999 | S. cerevisiae deletion strains, locus YPL055C, strain LGE1, active compounds read low 1.03 | S. cerevisiae deletion strains, locus YPL078C, strain atp4, active compounds read low 0.997 | S. cerevisiae deletion strains, locus YPL106C, strain sse1, active compounds read low 0.985 | S. cerevisiae deletion strains, locus YPL240C, strain hsp82, active compounds read low 0.982 | S. cerevisiae deletion strains, locus YPL241C, strain CIN2, active compounds read low 1.01 and 0.991 | S. cerevisiae deletion strains, locus YPR119W, strain clb2, active compounds read low 1.02 | S. cerevisiae deletion strains, locus YPR141C, strain kar3, active compounds read low 1.01 | S. cerevisiae deletion strains, locus YPR163C, strain tif3, active compounds read low 1.02 | S. cerevisiae deletion strains, locus YPR167C, strain met16, active compounds read low 1.01 | S. cerevisiae deletion strains, strain wtn01, active compounds read low 1.01 | S. cerevisiae strains, strain wild type, active compounds read low 1.01
